# According to the supplement of paper PMC12340641:
# ± gives the standard deviation of the averaged measurements.
# Assays:
# [1] = target: IKZF1 (dCK*-IKZF1 fusion in HEK293FT) (UniProt Q13422); assay: inhibition of IKZF1 HTRF signal (DMSO = 0%, pomalidomide 10 uM = 100%); higher = lower IKZF1 protein level; settings: compound concentration: 5 uM, overnight (~20 h)
# How it was run: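 After overnight treatment at 37 °C with 5 μM compound in single wells, HEK293FT cells (2000/well, 384-well) stably expressing an IKZF1 fusion were lysed for 30 min at room temperature. A commercial HTRF total-IKZF1 antibody kit was incubated with the lysate overnight, and the time-resolved FRET ratio at 665/620 nm was corrected for background. Data are given as percent inhibition of IKZF1 signal relative, on each plate, to vehicle and a reference degrader, set at 0% and 100% respectively.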
# HEK293FT dCK*-only = assay: relative growth in counter assay (no AraC = 100%, AraC + DMSO = 0%); higher = more growth rescue independent of IKZF1; settings: compound concentration: 5 uM; AraC concentration: 0.3 uM; overnight pretreatment + 4 days AraC
# How it was run: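 Counter assay in HEK293FT cells expressing dCK* alone (300/well, 384-well). Cells received 5 μM compound 2 h after seeding, then after overnight at 37 °C a nucleoside suicide substrate at 0.3 μM plus medium for 4 days. On day 5, Hoechst 33342-stained nuclei were counted by imaging. Relative growth was normalised per plate to wells without suicide substrate (100%) and substrate plus vehicle (0%).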
# HEK293FT dCK*-IKZF1 = assay: relative growth recovery (pomalidomide 10 uM = 100%, DMSO = 0%); higher = more growth rescue (IKZF1 fusion degradation); settings: compound concentration: 5 uM; AraC concentration: 0.3 uM; overnight pretreatment + 4 days AraC
# How it was run: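 HEK293FT cells stably expressing a dCK*-IKZF1 fusion (300/well, 384-well) received 5 μM compound 2 h after seeding. After overnight at 37 °C they received a nucleoside suicide substrate at 0.3 μM plus medium for 4 days. On day 5, Hoechst 33342-stained nuclei were counted by whole-well imaging. Growth recovery was normalised per plate to a reference degrader (100%) and vehicle (0%); values are means of duplicates run on different days.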
# Chain of IKZF1 (dCK*-IKZF1 fusion in HEK293FT) (Q13422 whole entry, looked up, the tested form may be a part): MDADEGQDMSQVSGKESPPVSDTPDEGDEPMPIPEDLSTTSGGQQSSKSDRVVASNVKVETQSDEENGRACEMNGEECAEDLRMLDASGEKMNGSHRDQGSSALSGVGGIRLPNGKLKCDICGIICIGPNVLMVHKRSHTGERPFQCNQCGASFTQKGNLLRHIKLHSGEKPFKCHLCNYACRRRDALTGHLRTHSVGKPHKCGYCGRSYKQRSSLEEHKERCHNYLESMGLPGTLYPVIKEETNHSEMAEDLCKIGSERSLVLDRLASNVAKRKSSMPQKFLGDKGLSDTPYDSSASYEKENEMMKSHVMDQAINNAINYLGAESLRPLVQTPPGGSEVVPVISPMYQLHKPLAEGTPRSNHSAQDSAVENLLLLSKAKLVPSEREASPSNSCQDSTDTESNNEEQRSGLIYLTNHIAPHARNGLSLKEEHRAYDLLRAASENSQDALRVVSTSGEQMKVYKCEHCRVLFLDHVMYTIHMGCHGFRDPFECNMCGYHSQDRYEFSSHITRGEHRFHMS
SMILES,inhibition of IKZF1 HTRF signal [1] [%],relative growth in counter assay (HEK293FT dCK*-only) [%],relative growth recovery (HEK293FT dCK*-IKZF1) [%]
COc1cc([C@@H]2c3cc4c(cc3[C@H](O)[C@H]3COC(=O)[C@H]23)OCO4)cc(OC)c1OC,50,-33.7,-11.7
CCC(C)[C@H]1O[C@]2(C=C[C@@H]1C)C[C@@H]1C[C@@H](C/C=C(\C)[C@@H](OC3C[C@H](OC)C(O[C@H]4C[C@H](OC)[C@@H](O)[C@H](C)O4)[C@H](C)O3)[C@@H](C)/C=C/C=C3\CO[C@@H]4[C@H](O)C(C)=C[C@@H](C(=O)O1)[C@]34O)O2 (stereo not given in full) [ABAMECTIN (avermectin B1a shown)],-61.7,-8.1,-3.08
CC[C@H]1CN2CCc3cc(OC)c(OC)cc3C2C[C@@H]1CC1NCCc2cc(OC)c(OC)cc21 (stereo not given in full),38.3,-34.9,-12.4
C[C@]12CC[C@H](O)C[C@H]1CC[C@@H]1[C@@H]2C[C@@H](O)[C@]2(C)[C@@H](C3=CC(=O)OC3)CC[C@]12O [Digoxigenin],22.7,-33.8,-10.9
O=C(CCCN1CCC(n2c(=O)[nH]c3ccccc32)CC1)c1ccc(F)cc1 [benperidol],-18.1,4.87,1.78
O=C(Nc1ccc(Br)cc1)c1cc(Br)cc(Br)c1O [tribomsalan],13.9,-2.64,-2.67
O=C1c2ccccc2C(=O)c2ccccc21 [anthraquinone],-34.9,0.57,-0.655
COc1cc2c(c(OC)c1OC)-c1ccc(OC)c(=O)cc1[C@@H](NC(C)=O)CC2,-16.1,-34.4,-11.6
CC[C@@]1(O)C(=O)OCc2c1cc1n(c2=O)Cc2cc3ccccc3nc2-1 [camptothecin],-10.9,-34.5,-12.9
COc1ccc2c(c1)/C(=C/c1cnc[nH]1)C(=O)N2,-35.9,-21.6,-7.43
O=[N+]([O-])/C=C/c1ccc2c(c1)OCO2,-44.2,-33.6,-13.1
Fc1ccc(C(OCCN2CCN(C/C=C/c3ccccc3)CC2)c2ccc(F)cc2)cc1,-25.2,4.29,8.18
c1ccc(CCCN2CCN(CCOC(c3ccccc3)c3ccccc3)CC2)cc1,-28.8,-4.09,3.4
N=C(Nc1ccccc1)Nc1ccccc1 [diphenylguanidine],-55.9,-6.47,-1.17
C[C@@]1(CO)[C@H](O)CC[C@@]2(C)[C@H]1CC[C@H]1C[C@@H]3C[C@@]12CC[C@]3(O)CO [Aphidicolin],-14.2,-34.1,-12.3
COc1cc2cc(c1Cl)N(C)C(=O)C[C@H](OC(=O)C(C)C)[C@]1(C)O[C@H]1[C@H](C)[C@@H]1C[C@@](O)(NC(=O)O1)[C@H](OC)/C=C/C=C(\C)C2 [Ansamitocin P-3],-18.7,-34.3,-12.4
O=C(N/N=C/c1ccc([N+](=O)[O-])o1)c1cc([N+](=O)[O-])cc([N+](=O)[O-])c1O,2.89,-3.38,-2.9
CCCCCCCCCCCCCCCC[n+]1ccccc1,-19.4,-34.4,-13
COc1cc2c(c(OC)c1OC)-c1ccc(OC)c(=O)cc1[C@@H](NC(C)=O)CC2 [Colchicine],17.9 ± 34,-33.57 ± 0.13,-12.2 ± 0.36
CC(Cc1ccccc1)NCCC(c1ccccc1)c1ccccc1 (stereo not given) [prenylamine],-23.8,9.26,-0.73
CC(C)[C@]12O[C@H]1[C@@H]1O[C@]13[C@]1(O[C@H]1C[C@H]1C4=C(CC[C@@]13C)C(=O)OC4)[C@@H]2O [Triptolide],29.6,-34,-12.8
N#Cc1nn(-c2c(Cl)cc(C(F)(F)F)cc2Cl)c(N)c1S(=O)C(F)(F)F (stereo not given),-50.9,7.45,-1.52
O=c1[nH]c2ccccc2n1CCCN1CCC(n2c(=O)[nH]c3cc(Cl)ccc32)CC1,4.83,-4.05,2.7
c1ccc2c(c1)sc1ccccc12,-33.1,-4.73,1.72
C[C@H]1O[C@@H](O[C@H]2[C@@H](O)C[C@H](O[C@H]3[C@@H](O)C[C@H](O[C@H]4CC[C@@]5(C)[C@H](CC[C@@H]6[C@@H]5C[C@@H](O)[C@]5(C)C(c7coc(O)c7)CC[C@]65O)C4)O[C@@H]3C)O[C@@H]2C)C[C@H](O)[C@@H]1O (stereo not given in full) [Digoxin],84.1,-34.1,-12.6
CC[C@@H](C(N)=O)N1CCCC1=O,17.7,2.24,0.38
C[C@@H]1C[C@@H]([C@H](O)CC2CC(=O)NC(=O)C2)C(=O)[C@@H](C)C1,79.8,-33.1,-12
C[C@]12CCC3C(CC[C@]4(O)C[C@@H](O)CC[C@]34C=O)[C@@]1(O)CCC2C1=CC(=O)OC1 (stereo not given in full) [Strophantidin],74.7,-32.9,-11.4
Fc1ccc(C(OCCN2CCN(CCCc3ccccc3)CC2)c2ccc(F)cc2)cc1 [vanoxerine],-25.6,-32.4,-10.5
O=c1c2ccccc2[se]n1-c1ccccc1,-37.8,-8.59,-0.075
